Measurements reported in PubChem BioAssay AID623911 (Vanderbilt High Throughput Screening Facility, 2012).
Among all 2,100 compounds or so, about 770 (37%) were called active. Some of the results follow. Unmarked numbers belong to inactive results.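 The calls were made as follows: active = by-eye trace score of 1 for enhancers or -1 for inhibitors, so actives lie on both sides (some results past the limit were not filed as active); inactive = score 0, or 3 fluorescent, or 4 baseline rise.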

Molecular target: G protein-activated inward rectifier potassium channel 2 (Homo sapiens) + G protein-activated inward rectifier potassium channel 1 (Homo sapiens) (UniProt P48051+P48549)
Sequence (P48051 whole entry, looked up): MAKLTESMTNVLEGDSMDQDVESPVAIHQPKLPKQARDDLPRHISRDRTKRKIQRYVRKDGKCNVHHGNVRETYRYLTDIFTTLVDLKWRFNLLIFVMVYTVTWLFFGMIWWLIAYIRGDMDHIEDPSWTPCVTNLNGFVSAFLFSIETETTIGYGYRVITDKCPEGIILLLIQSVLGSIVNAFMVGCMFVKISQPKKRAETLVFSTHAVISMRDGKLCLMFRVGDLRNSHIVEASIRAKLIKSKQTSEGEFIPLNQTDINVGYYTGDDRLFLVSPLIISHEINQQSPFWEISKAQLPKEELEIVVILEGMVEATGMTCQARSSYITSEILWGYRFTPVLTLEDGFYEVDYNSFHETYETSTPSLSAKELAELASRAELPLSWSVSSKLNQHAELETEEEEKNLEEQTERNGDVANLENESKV
Sequence (P48549 whole entry, looked up): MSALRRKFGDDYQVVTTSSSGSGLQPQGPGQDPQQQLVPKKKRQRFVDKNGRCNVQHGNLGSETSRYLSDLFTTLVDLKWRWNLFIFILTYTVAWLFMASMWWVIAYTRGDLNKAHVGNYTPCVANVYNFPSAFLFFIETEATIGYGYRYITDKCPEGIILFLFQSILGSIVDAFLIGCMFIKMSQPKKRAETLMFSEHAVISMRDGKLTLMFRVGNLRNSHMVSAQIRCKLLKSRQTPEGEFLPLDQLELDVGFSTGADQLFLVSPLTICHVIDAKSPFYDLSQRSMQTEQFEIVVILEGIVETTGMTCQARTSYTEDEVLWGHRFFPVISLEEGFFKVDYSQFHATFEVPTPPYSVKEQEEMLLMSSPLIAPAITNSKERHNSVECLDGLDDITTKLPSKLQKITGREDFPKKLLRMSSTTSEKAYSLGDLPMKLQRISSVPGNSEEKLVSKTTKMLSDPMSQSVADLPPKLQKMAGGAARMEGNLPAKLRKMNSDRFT
Experiment: GIRK1/2 thallium flux modulators, retest, confirmation, cell-based, HEK293 rmGlu8/hGIRK1/2, FluoZin-2 (AID 623911)
Details: HEK293 rmGlu8/hGIRK1/2, thallium flux FluoZin-2; actives lie on both sides; glutamate co-added at its EC20 level

SMILES | manual score
COc1ccc(C(=O)NC(=S)N2CCCCC2)cc1 | 2
O=C(NC1CC1)c1ccc(CSCc2cccc(F)c2)o1 | 0
COc1ccc(-c2onc(C)c2-c2ccc(C(=O)OC(C)C)o2)c(O)c1 | 0
CC1Cc2nc(SCC(=O)Nc3nc4ccccc4s3)n(C)c(=O)c2S1 (stereo not drawn) | -0.5
CCOC(=O)Cn1c(=N)n(Cc2ccccc2F)c2ccccc21 | -1 (active)
COc1ccc(OC)c(Nc2ncnc3c2cnn3-c2cccc(C)c2)c1 | 0
O=C(c1ccc2c(=O)n(C3CCCC3)c(=S)[nH]c2c1)N1CCc2ccccc21 | 0
CCOC(=O)c1c(C)[nH]c(C(=O)COC(=O)CNC(=O)c2ccc(Cl)cc2)c1C | 0
CCOC(=O)CSc1cccc2cccnc12 | 0
COc1ccc(Cn2nnnc2C(c2ccccc2Cl)N2CCN(C3CCCC3)CC2)cc1 (stereo not drawn) | -1 (active)
Cc1cc(C=C2C(=O)c3ccccc3C2=O)c(C)n1-c1ccccc1 | 0.5
CCOc1cccc(C(=O)NC(=S)Nc2ccccc2)c1 | 0
CC(C)CNC(=S)NC(=O)c1ccccc1Cl | 0
O=C(COC(=O)C1CC2C=CC1C2)Nc1ccc2c(c1)OC(F)(F)O2 (stereo not drawn) | 0
CCn1nc(C(=O)OCC(=O)N2CCc3ccccc32)c2ccccc2c1=O | -1 (active)
Cc1cc(=S)[nH]c2c(C)cccc12 | 1 (active)
CC(=O)c1cccc(NC(=O)CCOc2ccccc2)c1 | 0
CN1CCN(C(=O)c2sc(=S)n(-c3ccccc3)c2N)CC1 | 0
COc1ccc(CNc2nc(-c3cccnc3)nn2C(=O)c2ccco2)cc1 | 0
CCOC(=O)c1c(NC(=O)C2C3C=CC(C3)C2C(=O)O)sc2c1CCC(CC)C2 (stereo not drawn) | 0
COCCNCCOc1ccccc1-c1ccccc1 | -1 (active)
Cc1ccc(CN2C3=NCCCN3c3ccccc32)cc1 | -1 (active)
CCC1CCCN1Cn1cnc2c([nH]c3ccc(OC)cc32)c1=O (stereo not drawn) | 0
Cc1ccc(NCC(=O)Nc2cccc(S(=O)(=O)N(C)C)c2)c(Cl)c1 | 0
CN(CCC#N)C(=O)CSc1ncnc2sc(-c3ccccc3)cc12 | 0
CCCCNC(=S)NC(=O)c1ccc([N+](=O)[O-])cc1 | 1 (active)

SMILES | manual score
Cc1cc(C(=O)CSc2n[nH]c(N)n2)c(C)n1-c1cc(F)ccc1F | 0
Cc1cccc(N2C(N)=NC(N)=NC23CCCCC3)c1 | 0
COC(=O)C(NC(=O)COc1ccccc1)(Nc1nc2c(s1)CCCC2)C(F)(F)F (stereo not drawn) | -1 (active)
Cc1[nH]n(-c2ccc(F)cc2)c(=O)c1/C=N/c1sc2c(c1C#N)CCCC2 | 3
O=[n+]1cc(-c2ccccc2)n([O-])c2c1CCC2 | 0
S=C1Nc2cc(Cl)ccc2Sc2ccccc21 | 0.5
COC(=O)C1=NN(C(=O)c2ccc(C)cc2)C(O)(c2ccc(Cl)cc2)C1 (stereo not drawn) | 1 (active)
CCCCNC(=S)N=Nc1c(O)n(Cc2ccccc2)c2ccccc12 | 0
COc1ccc(C)cc1NC(=O)NCCC1=CCCCC1 | 1 (active)
Cc1ccc(C2CC2C(=O)NNC(=S)Nc2cccc(Cl)c2)cc1 (stereo not drawn) | 0
CCNC(=S)N/N=C/c1c(Cl)cccc1Cl | 0.5
CCNC(=O)NC(=O)COC(=O)CCCSc1nc2ccccc2[nH]1 | 0
O=c1c(-c2ccccc2)nc(-c2ccccc2)cn1O | 1 (active)
Cc1c(C(=O)N2CCc3ccccc32)oc2c1C(=O)CC(C)(C)C2 | 0
Cc1ccnc(NC(=S)NC(=O)c2cccs2)c1 | 1 (active)
CCOC(=O)c1c(-c2ccc(C)o2)csc1NC(=S)NC(=O)c1cccs1 | 0
Cc1ccc(Cn2c(SCC(=O)N3CC(=O)Nc4ccccc43)nc3ccccc3c2=O)cc1 | 0
CC(/C=C/c1ccccc1)=N/NC(=O)c1cc([N+](=O)[O-])cc([N+](=O)[O-])c1 | 0
O=C(NC(=S)N(Cc1ccccc1)Cc1ccccc1)c1ccccc1F | 1 (active)
CC1CCN(CC(O)COC2CCC(C(C)(C)C)CC2)CC1 (stereo not drawn) | -1 (active)
CC1=CC(C)(C)n2c(O)c(N=NC(N)=S)c3cccc1c32 | 0
CN(C)S(=O)(=O)c1cc(NC(=O)COC(=O)c2ccc3c(c2)OCO3)ccc1Cl | 0.5
Cc1ccc(NC(=O)Cn2cccc2)cc1Cl | 0
O=C(Nc1nc(=O)c2ccccc2s1)c1ccc(F)cc1 | 1 (active)
Cc1cccc(C)c1NC(=S)NC(=O)c1ccccc1F | 1 (active)
COc1ccc(Nc2nnc(Cc3ccccc3)c(=O)[nH]2)c(OC)c1 | 1 (active)

SMILES | manual score
COc1ccccc1C(=O)NNC(=S)NC(=O)c1sc2ccccc2c1Cl | 0.5
CC(C)Cc1nnc(NC(=O)CSc2nc(=O)cc(N)n2-c2ccccc2)s1 | 0
CCCCOc1cccc(OCCCC)c1C(=O)Nc1cc(C)on1 | -1 (active)
CCOc1cc(C)nc(N2CCN(C3CCCCC3)CC2)n1 | -1 (active)
COC(=O)c1cccc(NC(=S)Nc2cccc(Cl)c2Cl)c1 | 0
CCOC(=O)C(CC)Sc1nnc2cc(C)c3ccccc3n12 (stereo not drawn) | 0
O=c1[nH]c(CS(=O)(=O)c2ccccc2)nc2ccccc12 | 0
C=C(C)C1CC=C(C)/C(=N/NC(=O)COc2ccc(C)cc2)C1 (stereo not drawn) | 0
COc1ccc(/C=C2\N=C(SC)NC2=O)cc1 | 1 (active)
CC(/C=N/n1c(-c2ccccc2)n[nH]c1=S)=C\c1ccco1 | 0
Cc1ccc(CSc2ncnc3c2cnn3-c2ccc(C)cc2)cc1 | 1 (active)
COc1ccc(OCC(=O)NC(=S)Nc2ccc(N3CCOCC3)c(Cl)c2)cc1 | 0
CCOC(=O)Cn1c(=O)oc2cc(S(=O)(=O)Nc3ccc(N(CC)CC)cc3C)ccc21 | 0
CCCCCn1nc(-c2ccccc2)c2nc3ccccc3nc21 | 3
O=C(c1cccc(F)c1)N1CCN(Cc2ccco2)CC1 | 0
O=C(NC(=S)Nc1nc2ccccc2s1)c1cccs1 | 0.5
CC1CCCCN1CC(=O)Nc1ccc(Oc2ccccc2)cc1 (stereo not drawn) | 0
Cc1cc(C)nc(Sc2ncnc3sc4c(c23)CCC4)n1 | 0
Cc1ccc2cccc(Oc3nnnn3-c3ccccc3)c2n1 | -1 (active)
COC(=O)c1cc2sccc2n1CC(=O)N1CCCc2ccccc21 | -1 (active)
CC12CCC(C(=O)N(CSC(=S)N/N=C\c3ccccc3O)C1=O)C2(C)C (stereo not drawn) | 1 (active)
O=C(CC(=O)c1ccccc1O)c1cccc(F)c1 | 1 (active)
NC(=O)SCC(=O)Nc1cccc(Cl)c1 | 1 (active)
CC(C)Cn1cnc2c(c(-c3ccccc3)c(-c3ccccc3)n2Cc2ccco2)c1=N | -1 (active)
CCOC(=O)N1CCN(c2ccc3nnnn3n2)CC1 | 0
CCCSc1nc(C)nc2c1c(=O)n(C)c(=O)n2C | 0

SMILES | manual score
CCCN1C(=O)/C(=C/c2ccc(N3CCCC3)c(C)c2)NC1=S | 3
CC(C)CN1C(=O)/C(=C/c2cccs2)NC1=S | 1 (active)
CC(=O)Nc1ccc(Oc2ncccn2)cc1 | 0
CCN(CC)S(=O)(=O)c1cc(NC(=O)Cn2cnc3ccccc3c2=O)ccc1C | 1 (active)
Cn1nc(C(F)(F)F)c2cc(NC(=O)OCc3ccc(F)cc3)sc21 | 0
O=C(CSc1nnc2ccccn12)Nc1nsc(-c2ccccc2)n1 | 0
CC/C(=N\NC(=S)Nc1cc(C)ccc1C)c1ccc(OC(F)F)cc1 | 0
O=C1CC(c2ccco2)Sc2nc3ccccc3n21 (stereo not drawn) | 0
CCOC(=O)CN1NC2(CCC(C(C)(C)C)CC2)NC1=S (stereo not drawn) | 0
CCC(=O)Oc1oc(-c2ccccc2)nc1C=Nc1ccccc1OC | 0
O=C(Nc1cccc(S(=O)(=O)c2cccc(NC(=O)C3CC3)c2)c1)C1CC1 | 0
CCN(CC)CCCN1C(=O)c2oc3ccccc3c(=O)c2C1c1cccs1 (stereo not drawn) | 1 (active)
CCc1cccc(NC(=O)CCSCCC(=O)Nc2cccc(CC)c2)c1 | 0
CCn1c2ccccc2c2cc(/C=N/n3cn[nH]c3=S)ccc21 | 0
CN1CCN(CC(=O)N2c3ccccc3C(C)(c3ccccc3)CC2(C)C)CC1 (stereo not drawn) | -1 (active)
CC(C)C(=O)Nc1ccccc1N1CCN(C(=O)c2ccccc2)CC1 | -1 (active)
COc1ccccc1NC(=O)C(=O)NNC(=O)c1ccco1 | 1 (active)
CCC(C)(C)n1nnnc1C(c1ccccn1)N1CCCCC1 (stereo not drawn) | 0
COc1cc(NC(=O)CS(=O)(=O)c2ccc(C)cc2)cc(OC)c1OC | 0
CCOC(=O)c1c(C)oc2ccc(O)c(CN3CCCCC3)c12 | -1 (active)
CCC/C(=N/NC(=O)c1csc(C)c1C)c1ccc(Cl)s1 | 0
Cc1ccccc1C(=O)Nc1ccc2nc3n(c(=O)c2c1)CCC3 | 0
S=C1CCSc2ccc(Cl)cc2N1 | 1 (active)
CCC(C)NC(=O)c1ccccc1NC(=O)Nc1ccccc1 (stereo not drawn) | 0
O=C(/C=C/c1ccccc1)C1C(=O)c2ccccc2C1=O | 1 (active)
